Test results from the supplement of paper PMC6555819.

Assays:
Assay in all cases: PBM binding z-score (relative to random genomic background probes); higher = stronger binding; sequences stand for … in GC…GCGATTGACAGCGTAGAATGAAGG
[1] = system: FXR:RXRa (NR concentration 270 nM, RXRa partner concentration 90 nM)
Outline: (§1)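 Each nuclear receptor dimer, without ligand, was incubated for 1 h on custom Agilent 4×180K protein-binding microarrays. Binding was detected with antibodies against each partner (one per run), and scanned fluorescence was regression-normalized. The binding z-scores are referenced to random human genomic background probes.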

[2] = system: LXRa:RXRa (NR concentration 270 nM, RXRa partner concentration 90 nM)
Outline: as §1

[3] = system: LXRa homodimer (NR concentration 270 nM)
Outline: as §1

[4] = system: LXRb:RXRa (NR concentration 270 nM, RXRa partner concentration 90 nM)
Outline: as §1

[5] = system: LXRb homodimer (NR concentration 270 nM)
Outline: as §1

[6] = system: PPARa:RXRa (NR concentration 270 nM, RXRa partner concentration 90 nM)
Outline: as §1

[7] = system: PPARg:RXRa (NR concentration 180 nM, RXRa partner concentration 90 nM)
Outline: as §1

[8] = system: PPARg:RXRa 270nM:90nM, anti-RXR (NR concentration 270 nM, RXRa partner concentration 90 nM)
Outline: as §1

[9] = system: PPARg:RXRa 30nM:10nM, anti-RXR (NR concentration 30 nM, RXRa partner concentration 10 nM)
Outline: as §1

[10] = system: PPARg:RXRa 90nM:30nM, anti-RXR (NR concentration 90 nM, RXRa partner concentration 30 nM)
Outline: as §1

| Sequence | PBM binding z-score [1] | PBM binding z-score [2] | PBM binding z-score [3] | PBM binding z-score [4] | PBM binding z-score [5] | PBM binding z-score [6] | PBM binding z-score [7] | PBM binding z-score [8] | PBM binding z-score [9] | PBM binding z-score [10] |
| --- | --- | --- | --- | --- | --- | --- | --- | --- | --- | --- |
| CGTCCAAGGTCAATGCTAGGGCAGTGAAAGCATT | 6.49 | 4.8 | 0.528 | 3.57 | 0.446 | 5.03 | 3.68 | 4.65 | 1.05 | 3.08 |
| ACTCGAAGGACAAAGGTCAGAGCTACGCCAGTGA | 4.03 | 3.98 | 1.41 | 3.57 | 0.35 | 4.95 | 6.73 | 6.23 | 5.02 | 6.39 |
| ATCGAAAGGCCGAGGTGAGTATAGAGAAAGGGAA | 0.0206 | -0.227 | -0.447 | -0.337 | -0.455 | -0.0261 | 0.313 | -0.133 | -0.0137 | -0.154 |
| GCTAGCAGGCCATTTGGGTCACTCAGTGACGGGC | 0.0736 | -0.00862 | -0.609 | -0.133 | -1.43 | 1.14 | 0.272 | 0.402 | -0.825 | -0.0196 |
| CCTACTGGGCTATTCAGAGGTCATTGATCATATG | 2.44 | 4.58 | 7.28 | 3.7 | 0.414 | 3.44 | 1.17 | 2.73 | 0.812 | 1.97 |
| TTACGAAGGTGAAGGTCGTTGATCCCTCTGTAGA | 2.35 | 1.9 | -0.207 | 1.48 | -0.709 | 2.66 | 2.48 | 3.86 | 2.7 | 3.16 |
| TCTTGTAGATCAAGCATGTTAAGAAAGCCTGAGT | 0.693 | 0.403 | -0.106 | 0.334 | -0.513 | 0.796 | -0.182 | 1.46 | 2.56 | 2.01 |
| CAAACTAGGTCACGAAAGGTCAAACTCGAATGAC | 7.61 | 8.32 | 8.55 | 7.66 | 3.3 | 6.75 | 10.5 | 8.69 | 6.95 | 8.93 |
| TCTATTAATTGATTAGGGCAACCGAAACAGCGGA | 0.209 | 0.405 | 1.09 | 0.283 | 0.631 | 0.559 | 0.157 | 1.87 | 3.6 | 2.5 |
| GCAGACAGGTGAAACTCAGGTAACTCAGGGTGGC | 0.432 | 0.209 | -0.137 | -0.208 | -0.746 | 1.13 | 0.585 | 0.196 | -0.602 | -0.156 |
| CCGACTGGGGCTAGGTTACCATAACGCACAGCCA | -0.553 | -0.225 | -0.483 | -0.184 | -0.938 | -0.107 | 0.784 | 0.0405 | -0.564 | -0.369 |
| TGTAGTTGGTCACGGAGGTCACACACGACGGGTA | 3.41 | 3.44 | 2.52 | 3.09 | 0.847 | 3.87 | 3.72 | 3.52 | 1.51 | 2.93 |
| TCTTGTCGATCAAAGGTTAAGAAAGCCGAAGCCT | 1.41 | 1.95 | 0.175 | 1.9 | 0.245 | 3.76 | 5.79 | 6.32 | 5.47 | 6.64 |
| ACTATTAGTTGAGACGAGGGGAACCGATAGGTTG | 0.227 | -0.0882 | -0.278 | -0.282 | 0.604 | -0.0604 | 0.569 | -0.00558 | 0.211 | 0.143 |
| CAAACTAGGTCAATAGGTCAAAGTCCGCTTCCCG | 5.97 | 5.58 | 3.46 | 4.5 | 1.42 | 5.97 | 9.53 | 7.87 | 6.52 | 8.3 |
| CCTAGTTGGTCAAGTTCACACACGCTATAGGTAC | 1.66 | 2.31 | 1.74 | 2.18 | 0.695 | 2.19 | 1.3 | 1.5 | 0.803 | 1.16 |
| GCAGACAGGTGAAACGCAGGGAACTCAGGGTGGC | -0.391 | -0.181 | -0.294 | -0.514 | -1.21 | 0.613 | 0.488 | -0.246 | -0.526 | -0.424 |
| AGAACGTGGGCACGCTGAGTTGATAGCAGAGTAG | -0.602 | -0.538 | -0.448 | -0.8 | -1.22 | -0.462 | 0.523 | -0.265 | -0.225 | -0.405 |
| ACTATTAGTTGAGACGAGGGTAACCGATAGGTTG | 0.247 | 0.035 | -0.0924 | -0.182 | 0.187 | -0.0411 | 0.515 | 0.0504 | 0.213 | 0.176 |
| CGTCCAAGGTCAGCAGGTCAGTGACAGCGACGTG | 5.75 | 3.99 | 0.47 | 2.99 | -0.142 | 4.63 | 3.93 | 4.53 | 1.26 | 2.97 |
| ATCTCTAGGTAAAGATAGTTCAATGAATGCAAAT | 0.446 | 4.83 | 1.09 | 1.44 | 0.777 | 1.15 | 1.03 | 0.735 | 0.381 | 0.638 |
| ATCGAAAGGTCGAAGGTGAGTATCCCCACCCGAA | 3.99 | 3.46 | 0.139 | 2.58 | 0.489 | 4.42 | 4.5 | 4.68 | 2.04 | 3.58 |

| Sequence | PBM binding z-score [1] | PBM binding z-score [2] | PBM binding z-score [3] | PBM binding z-score [4] | PBM binding z-score [5] | PBM binding z-score [6] | PBM binding z-score [7] | PBM binding z-score [8] | PBM binding z-score [9] | PBM binding z-score [10] |
| --- | --- | --- | --- | --- | --- | --- | --- | --- | --- | --- |
| TCTTTTAGATCAATAGAGGTTAAGAAAGTGCGCT | 1.13 | 4.04 | 0.769 | 2.06 | 0.963 | 2.16 | 0.209 | 2.08 | 3.57 | 2.92 |
| ACTAGCTGGCCAAGTTTGGGTCACTCAAACAAAG | -0.286 | -0.318 | -0.768 | 0.339 | -0.865 | 1.03 | -0.347 | 0.0249 | -0.62 | -0.218 |
| CCTCGGAGGACAACAGGAGGTCAGGGCTGCCAGA | 1.17 | 1.84 | 1.45 | 1.14 | -0.784 | 2.09 | 0.517 | 0.522 | -0.226 | 0.18 |
| TGAACGAGGTTATAAGATCAGGGAACGTTGCAAA | 1.41 | 1.2 | -0.217 | 1.08 | -0.589 | 2.56 | 1.16 | 1.5 | 0.646 | 1.06 |
| CCAGACAGGTTAGAAGGTAACTCAGCCTCGATTA | 0.224 | 0.466 | 0.473 | 0.483 | 0.172 | 0.816 | 0.402 | 0.288 | -0.236 | 0.116 |
| CCGACTGGGGCAAAGGTTCCCATACTCAGTACGA | -0.153 | -0.12 | -0.431 | -0.0438 | -1.02 | 3 | 7.57 | 6.87 | 6.55 | 6.97 |
| CAAACTAGGTCCAAGGTCAAAGTCGAGCCAACCA | 3.97 | 3.48 | 1.97 | 3.75 | 0.508 | 5.32 | 9.35 | 7.68 | 7.65 | 8.28 |
| CGTCAAAGTTCAACTAAGGCAACGTAAAGCACGC | 6.41 | 6.09 | 3.57 | 3.9 | 1.79 | 4.93 | 4.8 | 5.53 | 1.96 | 4.18 |
| TAGCCTACGTCATTCAGGGGCCAGTATAGAAAGC | -0.632 | -0.447 | -0.497 | 0.157 | -0.0304 | -0.0175 | 0.374 | -0.279 | -0.505 | -0.468 |
| CCTCGGAGGACAACAGGAGGTCAGTGCTGCCAGA | 0.821 | 1.62 | 1.58 | 1.15 | -0.378 | 1.62 | 0.333 | 0.375 | -0.857 | -0.495 |
| ACTATTAGTTGAGACGATGGCAACCGATAGGTTG | -0.242 | -0.267 | 0.0381 | -0.527 | 0.0838 | -0.263 | 0.598 | -0.0569 | 0.0135 | -0.0627 |
| CCAACTGGGCCACGAAAGGTCATTGATTCAGTGA | 3.69 | 5.09 | 4.15 | 4.41 | 0.134 | 4.75 | 4.7 | 4.74 | 1.7 | 3.62 |
| TAGTCTAGGTCATTCAGGGGCCAGTATAGAAAGC | 4.17 | 4.28 | 2.05 | 3.15 | 3.06 | 4.05 | 4.7 | 4.38 | 2.33 | 3.77 |
| CAAACTAGGTCAAGAGGTCATAGTCCGCTTCCCG | 6.79 | 6.06 | 5.4 | 4.74 | 1.48 | 6.55 | 9.82 | 8 | 6.96 | 8.16 |
| TCTTGGAGATCAGCAGGTTAAGAAAGCTGGCCAA | 0.173 | -0.0127 | -0.38 | 0.0269 | -0.539 | 0.752 | -0.546 | 0.883 | 2.2 | 1.52 |
| ATCGAAAGGTCGTGATGTGAGTATACAGAAAGGC | 4.54 | 3.48 | 0.378 | 3.08 | 0.626 | 4.67 | 3.21 | 3.2 | 1.34 | 2.34 |
| CCTGCTAGCTCATGGTCAGCTAATCTACAGTATG | -0.461 | -0.418 | -0.46 | -0.626 | -0.239 | -0.737 | -0.225 | -0.822 | -0.885 | -0.895 |
| AGAATGAGGTTACCAAAGACCAGGGAAACGCTTG | 1.97 | 4.34 | -0.091 | 1.87 | -0.385 | 3.27 | 2.53 | 2.62 | 0.863 | 1.86 |
| CATACAGGGTCAGCTAGGCCAGGGTAGGGACGGC | 4.52 | 2.89 | -0.0552 | 1.98 | 0.437 | 4.12 | 3.01 | 2.84 | 0.569 | 1.95 |
| CCTTACGGGTCACTGACAGTTTATAGCATTTGGA | 5.44 | 4.17 | 0.494 | 3.4 | -0.118 | 5.18 | 4.21 | 4.37 | 1.57 | 3.25 |
| CCTATTGGGCCACGAAAGGTCATTGATTCAGTGA | 3.94 | 5.43 | 5.04 | 4.14 | 0.248 | 4.6 | 2.92 | 4.31 | 1.71 | 3.67 |
| CCTTACGGGTCACTGACAGGTTATACCATTTGGA | 4.86 | 4.42 | 0.698 | 3.61 | -0.46 | 5.07 | 4.22 | 4.39 | 1.45 | 3.05 |
